Measurements: paper PMC7862700, “An all-to-all approach to the identification of sequence-specific readers for epigenetic DNA modifications on cytosine”

What was measured:
Test in all cases: DAPPL (digital affinity profiling via proximity ligation, sequencing); 10 mM Tris-HCl pH 7.5, 50 mM NaCl, 1 mM DTT, 4% glycerol, room temperature, 30 min; GST-TFs on glutathione beads, 16-mer random dsDNA library, 0.1% formaldehyde crosslink after washing; high values mean tight binding
Settings in all cases: protein: recombinant; tags: N-terminal GST; dsDNA, one strand shown
[1] = target: T1, FLI1 (Homo sapiens, UniProt Q01543 1-452)
T1 sequence: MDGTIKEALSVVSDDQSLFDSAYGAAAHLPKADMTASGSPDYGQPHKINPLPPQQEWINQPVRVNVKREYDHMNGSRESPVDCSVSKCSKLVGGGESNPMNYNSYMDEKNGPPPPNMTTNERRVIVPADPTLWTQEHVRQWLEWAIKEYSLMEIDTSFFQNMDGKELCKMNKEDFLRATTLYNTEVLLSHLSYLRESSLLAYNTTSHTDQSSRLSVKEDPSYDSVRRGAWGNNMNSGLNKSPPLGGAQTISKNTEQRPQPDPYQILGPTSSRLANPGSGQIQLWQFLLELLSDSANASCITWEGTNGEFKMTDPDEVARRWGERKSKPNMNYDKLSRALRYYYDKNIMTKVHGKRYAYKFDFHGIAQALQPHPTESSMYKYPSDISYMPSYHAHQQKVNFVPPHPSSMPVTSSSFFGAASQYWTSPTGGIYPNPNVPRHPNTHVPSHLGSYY
In short: (§1)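 Human transcription factors were made in yeast as GST fusions, captured on glutathione beads and barcoded with DNA. With a tag-only sample included, the pool was incubated with 200 nmole of a random double-stranded 16-mer DNA library in Tris/NaCl/DTT/glycerol buffer at room temperature for 30 min, then crosslinked with 0.1% formaldehyde after washing, ligated by proximity, amplified and sequenced. For binding signal, each hexamer's read frequency for a factor is divided by its frequency for the tag-only sample.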

[2] = target: T2, ELK1 (Homo sapiens, UniProt P19419 1-428)
T2 sequence: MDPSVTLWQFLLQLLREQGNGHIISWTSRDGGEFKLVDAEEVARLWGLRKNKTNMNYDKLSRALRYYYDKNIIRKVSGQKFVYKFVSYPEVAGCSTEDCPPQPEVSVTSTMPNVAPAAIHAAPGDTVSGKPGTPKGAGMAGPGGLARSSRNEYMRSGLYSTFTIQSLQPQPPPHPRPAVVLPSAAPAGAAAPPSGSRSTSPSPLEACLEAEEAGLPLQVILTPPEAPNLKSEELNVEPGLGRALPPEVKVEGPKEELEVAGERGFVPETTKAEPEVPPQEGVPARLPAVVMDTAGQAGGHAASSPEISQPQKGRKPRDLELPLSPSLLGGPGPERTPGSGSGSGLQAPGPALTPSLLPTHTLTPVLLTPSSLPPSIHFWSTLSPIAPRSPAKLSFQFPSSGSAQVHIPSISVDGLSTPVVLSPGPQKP
In short: as §1

[3] = target: T3, GABPA (Homo sapiens, UniProt Q06546 1-454)
T3 sequence: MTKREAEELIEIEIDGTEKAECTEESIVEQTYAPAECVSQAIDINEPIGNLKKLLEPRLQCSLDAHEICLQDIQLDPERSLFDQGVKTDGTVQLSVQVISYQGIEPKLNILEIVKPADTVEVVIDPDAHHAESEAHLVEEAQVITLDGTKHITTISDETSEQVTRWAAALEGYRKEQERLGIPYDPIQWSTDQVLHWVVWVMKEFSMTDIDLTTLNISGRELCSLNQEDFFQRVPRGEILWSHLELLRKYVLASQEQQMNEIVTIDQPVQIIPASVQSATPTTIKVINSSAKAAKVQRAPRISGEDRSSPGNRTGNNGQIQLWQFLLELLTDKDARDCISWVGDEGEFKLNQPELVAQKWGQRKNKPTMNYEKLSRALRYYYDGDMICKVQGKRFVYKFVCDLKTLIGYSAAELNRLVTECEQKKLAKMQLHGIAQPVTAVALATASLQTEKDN
In short: as §1

[4] = target: T4, ERG (Homo sapiens, UniProt P11308 1-479)
T4 sequence: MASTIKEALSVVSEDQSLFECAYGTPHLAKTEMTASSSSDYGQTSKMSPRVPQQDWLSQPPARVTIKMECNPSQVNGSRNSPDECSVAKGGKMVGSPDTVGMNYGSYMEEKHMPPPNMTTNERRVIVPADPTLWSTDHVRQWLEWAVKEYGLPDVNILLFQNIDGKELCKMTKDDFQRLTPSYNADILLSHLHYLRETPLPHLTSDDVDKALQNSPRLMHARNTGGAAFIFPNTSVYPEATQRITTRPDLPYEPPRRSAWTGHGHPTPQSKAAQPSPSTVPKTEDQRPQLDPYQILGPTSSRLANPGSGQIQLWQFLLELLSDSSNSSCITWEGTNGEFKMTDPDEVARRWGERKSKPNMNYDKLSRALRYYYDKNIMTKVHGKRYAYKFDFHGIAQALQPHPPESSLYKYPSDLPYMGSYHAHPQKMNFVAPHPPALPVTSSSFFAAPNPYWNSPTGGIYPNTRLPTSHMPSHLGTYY
In short: as §1

[5] = target: ELF1 (Homo sapiens, UniProt P32519 1-619)
Sequence of ELF1 (P32519 whole entry): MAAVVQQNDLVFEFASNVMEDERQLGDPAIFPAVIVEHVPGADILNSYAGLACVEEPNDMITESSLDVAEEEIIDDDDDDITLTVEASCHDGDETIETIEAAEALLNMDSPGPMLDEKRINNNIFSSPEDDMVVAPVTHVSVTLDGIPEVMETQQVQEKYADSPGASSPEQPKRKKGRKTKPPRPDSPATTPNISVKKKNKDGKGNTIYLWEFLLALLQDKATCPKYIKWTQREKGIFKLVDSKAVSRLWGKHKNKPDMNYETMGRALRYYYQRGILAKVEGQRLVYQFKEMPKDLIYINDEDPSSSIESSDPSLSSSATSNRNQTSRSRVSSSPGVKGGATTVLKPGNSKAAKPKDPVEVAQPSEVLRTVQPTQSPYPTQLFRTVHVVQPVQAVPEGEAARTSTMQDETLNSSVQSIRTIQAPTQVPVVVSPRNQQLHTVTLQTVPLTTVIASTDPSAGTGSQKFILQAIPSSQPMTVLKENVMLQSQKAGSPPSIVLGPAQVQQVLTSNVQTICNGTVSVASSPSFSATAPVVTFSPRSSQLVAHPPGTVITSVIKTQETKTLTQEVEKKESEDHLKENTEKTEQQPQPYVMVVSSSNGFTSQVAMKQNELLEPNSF
In short: as §1

[6] = target: T5, EHF (Homo sapiens, UniProt Q9NZC4 1-300)
T5 sequence: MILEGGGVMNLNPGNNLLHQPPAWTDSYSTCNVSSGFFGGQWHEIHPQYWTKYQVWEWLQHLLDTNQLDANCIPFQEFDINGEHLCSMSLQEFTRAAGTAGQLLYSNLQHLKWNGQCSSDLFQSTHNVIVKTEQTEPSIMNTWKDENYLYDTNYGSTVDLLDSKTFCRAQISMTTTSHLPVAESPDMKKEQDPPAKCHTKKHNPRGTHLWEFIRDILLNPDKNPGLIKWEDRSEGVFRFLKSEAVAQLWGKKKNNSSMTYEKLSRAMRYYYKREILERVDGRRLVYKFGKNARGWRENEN
In short: as §1

[7] = target: SPI1 (Homo sapiens, UniProt P17947 1-270)
In short: as §1

[8] = target: SPIB (Homo sapiens, UniProt Q01892 1-262)
Sequence of SPIB (Q01892 whole entry): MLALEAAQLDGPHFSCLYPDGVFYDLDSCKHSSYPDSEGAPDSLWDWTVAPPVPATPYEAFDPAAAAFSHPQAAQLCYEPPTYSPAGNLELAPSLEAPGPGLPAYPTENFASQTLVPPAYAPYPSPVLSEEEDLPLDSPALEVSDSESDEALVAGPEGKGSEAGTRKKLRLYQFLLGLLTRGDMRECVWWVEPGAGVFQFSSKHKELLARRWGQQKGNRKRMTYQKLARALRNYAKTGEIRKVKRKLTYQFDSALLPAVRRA
In short: as §1

[9] = target: T6, ELK3 (Homo sapiens, UniProt P41970 1-407)
T6 sequence: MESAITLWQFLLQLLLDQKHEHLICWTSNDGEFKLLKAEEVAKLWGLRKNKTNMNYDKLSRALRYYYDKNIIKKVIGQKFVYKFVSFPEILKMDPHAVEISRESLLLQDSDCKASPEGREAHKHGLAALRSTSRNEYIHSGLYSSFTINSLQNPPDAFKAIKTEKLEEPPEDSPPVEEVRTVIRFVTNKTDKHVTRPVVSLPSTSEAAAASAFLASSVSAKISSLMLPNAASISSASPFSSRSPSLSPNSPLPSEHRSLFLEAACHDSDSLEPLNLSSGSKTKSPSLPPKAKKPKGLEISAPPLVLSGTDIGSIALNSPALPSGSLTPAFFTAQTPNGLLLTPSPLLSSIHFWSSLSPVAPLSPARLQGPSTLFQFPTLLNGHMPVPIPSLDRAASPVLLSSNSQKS
In short: as §1

[10] = target: T7, FEV (Homo sapiens, UniProt Q99581 1-238)
T7 sequence: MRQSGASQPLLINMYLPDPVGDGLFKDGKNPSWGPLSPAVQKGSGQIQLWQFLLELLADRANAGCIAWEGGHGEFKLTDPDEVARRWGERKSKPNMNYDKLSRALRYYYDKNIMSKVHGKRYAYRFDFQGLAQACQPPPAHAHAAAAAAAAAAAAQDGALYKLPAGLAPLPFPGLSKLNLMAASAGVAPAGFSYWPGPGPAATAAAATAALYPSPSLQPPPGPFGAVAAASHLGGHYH
In short: as §1

[11] = target: ETV5 (Homo sapiens, UniProt P41161 1-510)
Sequence of ETV5 (P41161 whole entry): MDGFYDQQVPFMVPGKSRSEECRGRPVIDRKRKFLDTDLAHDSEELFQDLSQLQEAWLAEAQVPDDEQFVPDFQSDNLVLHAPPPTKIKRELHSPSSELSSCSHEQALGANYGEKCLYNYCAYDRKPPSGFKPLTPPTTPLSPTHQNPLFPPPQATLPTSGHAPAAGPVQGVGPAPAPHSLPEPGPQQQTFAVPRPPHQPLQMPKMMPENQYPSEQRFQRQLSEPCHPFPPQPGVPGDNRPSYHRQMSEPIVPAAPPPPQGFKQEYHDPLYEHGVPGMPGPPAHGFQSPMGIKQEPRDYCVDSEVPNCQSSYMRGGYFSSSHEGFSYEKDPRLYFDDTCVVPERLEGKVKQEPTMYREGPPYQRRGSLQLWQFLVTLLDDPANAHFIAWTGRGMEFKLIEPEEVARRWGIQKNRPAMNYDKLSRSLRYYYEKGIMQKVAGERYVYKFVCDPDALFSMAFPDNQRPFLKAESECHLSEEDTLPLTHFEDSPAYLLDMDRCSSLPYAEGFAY
In short: as §1

[12] = target: T8, SPIC (Homo sapiens, UniProt Q8N5J4 1-248)
T8 sequence: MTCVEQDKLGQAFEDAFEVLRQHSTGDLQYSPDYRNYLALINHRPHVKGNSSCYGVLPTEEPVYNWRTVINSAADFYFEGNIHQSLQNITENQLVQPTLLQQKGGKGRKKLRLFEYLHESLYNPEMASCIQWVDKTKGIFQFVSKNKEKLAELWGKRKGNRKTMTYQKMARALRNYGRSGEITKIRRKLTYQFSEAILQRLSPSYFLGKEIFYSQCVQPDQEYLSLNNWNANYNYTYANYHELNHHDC
In short: as §1

[13] = target: ELF4 (Homo sapiens, UniProt Q99607 1-663)
Sequence of ELF4 (Q99607 whole entry): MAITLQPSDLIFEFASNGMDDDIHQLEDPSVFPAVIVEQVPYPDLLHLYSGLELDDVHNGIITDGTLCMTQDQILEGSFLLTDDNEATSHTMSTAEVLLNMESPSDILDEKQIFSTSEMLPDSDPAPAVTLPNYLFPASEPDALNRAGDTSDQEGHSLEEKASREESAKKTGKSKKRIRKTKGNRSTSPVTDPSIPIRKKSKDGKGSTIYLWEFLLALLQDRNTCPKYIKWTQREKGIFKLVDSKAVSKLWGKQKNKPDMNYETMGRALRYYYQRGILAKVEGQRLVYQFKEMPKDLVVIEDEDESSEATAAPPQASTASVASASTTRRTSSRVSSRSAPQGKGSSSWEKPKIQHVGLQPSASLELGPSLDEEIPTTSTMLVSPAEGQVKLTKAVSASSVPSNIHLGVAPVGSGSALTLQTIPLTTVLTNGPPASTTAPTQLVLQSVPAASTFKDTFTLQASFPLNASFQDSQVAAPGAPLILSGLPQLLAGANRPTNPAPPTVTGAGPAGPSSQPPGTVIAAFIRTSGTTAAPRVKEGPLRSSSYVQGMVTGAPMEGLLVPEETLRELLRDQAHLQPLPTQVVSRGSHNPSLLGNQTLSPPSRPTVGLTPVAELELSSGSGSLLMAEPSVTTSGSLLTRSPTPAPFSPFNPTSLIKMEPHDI
In short: as §1

[14] = target: T9, ELK4 (Homo sapiens, UniProt P28324-2 1-405)
T9 sequence: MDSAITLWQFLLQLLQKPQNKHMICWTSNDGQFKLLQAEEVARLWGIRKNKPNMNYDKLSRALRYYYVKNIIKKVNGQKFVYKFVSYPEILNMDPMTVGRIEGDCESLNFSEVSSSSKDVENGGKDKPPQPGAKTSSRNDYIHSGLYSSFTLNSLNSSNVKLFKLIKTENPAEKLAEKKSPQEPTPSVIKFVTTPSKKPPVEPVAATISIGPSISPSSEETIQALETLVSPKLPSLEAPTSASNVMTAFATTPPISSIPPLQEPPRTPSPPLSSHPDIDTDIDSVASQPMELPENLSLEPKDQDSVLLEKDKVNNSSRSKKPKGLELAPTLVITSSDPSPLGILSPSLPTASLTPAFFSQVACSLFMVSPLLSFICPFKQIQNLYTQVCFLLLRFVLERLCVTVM
In short: as §1

[15] = target: T10, ETV2 (Homo sapiens, UniProt O00321 1-342)
T10 sequence: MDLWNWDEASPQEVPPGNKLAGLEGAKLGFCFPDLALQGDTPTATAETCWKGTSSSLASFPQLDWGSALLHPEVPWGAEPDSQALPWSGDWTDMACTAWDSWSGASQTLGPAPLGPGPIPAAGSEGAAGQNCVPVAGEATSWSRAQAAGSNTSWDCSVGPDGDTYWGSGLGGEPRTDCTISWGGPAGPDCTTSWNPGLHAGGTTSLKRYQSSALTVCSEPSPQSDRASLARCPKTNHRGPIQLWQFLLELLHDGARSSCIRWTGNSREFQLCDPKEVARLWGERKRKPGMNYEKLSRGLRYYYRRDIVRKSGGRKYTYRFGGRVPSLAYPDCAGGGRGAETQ
In short: as §1

[16] = target: T11, ELF3 (Homo sapiens, UniProt P78545 1-371)
T11 sequence: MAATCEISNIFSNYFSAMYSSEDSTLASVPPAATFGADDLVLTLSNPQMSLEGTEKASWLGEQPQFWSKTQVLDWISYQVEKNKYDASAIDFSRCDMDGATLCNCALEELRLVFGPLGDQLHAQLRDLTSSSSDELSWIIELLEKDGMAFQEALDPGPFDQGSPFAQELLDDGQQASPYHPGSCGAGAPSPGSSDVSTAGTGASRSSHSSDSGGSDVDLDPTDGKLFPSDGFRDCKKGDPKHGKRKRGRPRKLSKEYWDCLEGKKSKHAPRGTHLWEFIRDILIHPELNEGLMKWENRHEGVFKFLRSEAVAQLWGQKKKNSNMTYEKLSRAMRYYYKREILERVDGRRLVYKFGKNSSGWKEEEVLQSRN
In short: as §1

[17] = target: CRX (Homo sapiens, UniProt O43186 1-299)
Sequence of CRX (O43186 whole entry): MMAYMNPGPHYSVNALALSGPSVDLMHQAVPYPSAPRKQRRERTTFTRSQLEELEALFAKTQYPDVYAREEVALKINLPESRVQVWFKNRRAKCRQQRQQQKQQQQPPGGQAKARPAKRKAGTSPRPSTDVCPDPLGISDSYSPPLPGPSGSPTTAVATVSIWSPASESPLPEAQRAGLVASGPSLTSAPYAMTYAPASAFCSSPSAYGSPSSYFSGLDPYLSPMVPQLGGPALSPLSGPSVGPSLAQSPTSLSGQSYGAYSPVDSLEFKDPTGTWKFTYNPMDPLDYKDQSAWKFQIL
In short: as §1

[18] = target: ETV1 (Homo sapiens, UniProt P50549 1-477)
Sequence of ETV1 (P50549 whole entry): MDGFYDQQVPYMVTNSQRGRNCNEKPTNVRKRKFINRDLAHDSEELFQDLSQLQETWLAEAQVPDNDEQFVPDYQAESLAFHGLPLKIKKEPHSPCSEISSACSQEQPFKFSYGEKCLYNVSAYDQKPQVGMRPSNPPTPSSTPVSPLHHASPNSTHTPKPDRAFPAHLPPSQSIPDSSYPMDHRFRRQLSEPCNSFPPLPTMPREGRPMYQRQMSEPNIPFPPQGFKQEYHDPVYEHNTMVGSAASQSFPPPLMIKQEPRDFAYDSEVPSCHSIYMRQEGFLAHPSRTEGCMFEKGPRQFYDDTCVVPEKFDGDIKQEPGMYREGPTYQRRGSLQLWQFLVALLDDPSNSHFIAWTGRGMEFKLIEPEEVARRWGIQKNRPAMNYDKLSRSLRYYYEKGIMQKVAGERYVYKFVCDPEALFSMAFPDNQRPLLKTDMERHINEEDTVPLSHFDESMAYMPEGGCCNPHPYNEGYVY
In short: as §1

**Q.** For TGCAAT, which binding signal [1] is on record?
**A.** 1.18 fold enrichment (6-mer frequency, TF over GST control)

**Q.** And the binding signal [2]?
**A.** 1.21 fold enrichment (6-mer frequency, TF over GST control)

**Q.** What about the binding signal [3] of the same sequence?
**A.** 1.15 fold enrichment (6-mer frequency, TF over GST control)

**Q.** And the binding signal [4]?
**A.** 1.09 fold enrichment (6-mer frequency, TF over GST control)

**Q.** And the binding signal [5]?
**A.** 1.18 fold enrichment (6-mer frequency, TF over GST control)

**Q.** And the binding signal [6]?
**A.** 1.12 fold enrichment (6-mer frequency, TF over GST control)

**Q.** What about the binding signal [7] of the same sequence?
**A.** 1.19 fold enrichment (6-mer frequency, TF over GST control)

**Q.** And the binding signal [8]?
**A.** 1.16 fold enrichment (6-mer frequency, TF over GST control)

**Q.** And the binding signal [9]?
**A.** 1.19 fold enrichment (6-mer frequency, TF over GST control)

**Q.** What about the binding signal [10] of the same sequence?
**A.** 1.2 fold enrichment (6-mer frequency, TF over GST control)

**Q.** What about the binding signal [11] of the same sequence?
**A.** 1.21 fold enrichment (6-mer frequency, TF over GST control)

**Q.** And the binding signal [12]?
**A.** 1.14 fold enrichment (6-mer frequency, TF over GST control)

**Q.** And the binding signal [13]?
**A.** 1.2 fold enrichment (6-mer frequency, TF over GST control)

**Q.** What about the binding signal [14] of the same sequence?
**A.** 1.28 fold enrichment (6-mer frequency, TF over GST control)

**Q.** What about the binding signal [15] of the same sequence?
**A.** 1.04 fold enrichment (6-mer frequency, TF over GST control)

**Q.** What about the binding signal [16] of the same sequence?
**A.** 1.24 fold enrichment (6-mer frequency, TF over GST control)

**Q.** And the binding signal [17]?
**A.** 1.03 fold enrichment (6-mer frequency, TF over GST control)

**Q.** And the binding signal [18]?
**A.** 1.26 fold enrichment (6-mer frequency, TF over GST control)
